This is part of a sample that, as a whole, favours compounds with a hit. Of some 83,000 tested, about 20% had one in any assay.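 A percent growth of 40 corresponds to 60% growth inhibition; 0 means no net growth; -100 means all cells died. Active threshold: below 10.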 Calls of active or inactive are those of the source.
System: EKVX NSCLC
Assay: NCI-60 one-dose screen, 48 h (100 = growth as untreated, 0 = no growth, -100 = all killed)
Settings: 10 µM unless noted
Protocol: Growth inhibition of the EKVX human Non-Small Cell Lung tumor cell line is measured as a screen for anti-cancer activity. Cells are grown in 96 well plates and exposed to the test compound for 48 hours. Compounds are tested at a single concentration, which is 10^-5 M for most compounds. The reported endpoint is percent growth (GI% or GIPRCNT), where numbers from 0 - 100% represent growth inhibition, and numbers from -100% - 0 represent cell death. For example, a value of 40 represents 60% growth inhibition. A value of 0 means no net growth occurred over the course of the experiment. A value of -40 indicates 40% of cells at the beginning of the experiment died by the end of the experiment. A value of -100 means all cells are dead at the end of the experiment.
NCI-60 Human Tumor Cell Lines Screen was performed using the standard one-dose NCI protocol, which is described in more detail at https://dtp.cancer.gov/discovery_development/nci-60/default.htm.
Compounds with GIPRCNT values below 10 were considered active. Activity score was based on GIPRCNT using the following formula: […]
Score is 0 for GIPRCNT values of 100 or above, 50 for GIPRCNT values of 0, and 100 for GIPRCNT values of -100.

Structure (SMILES)	growth
COc1ccc2c(c1)c(CC(=O)[Se]CCC#N)c(C)n2C(=O)c1ccc(Cl)cc1	-82.5% (active)
CNC(=O)c1cc(-c2ccc(NC(=S)Nc3cc(C(F)(F)F)cc(C(F)(F)F)c3)cc2)nc2cccnc12	70% (inactive)
O=S(=O)(NC1c2ccccc2C[C@H]1O)c1ccc(Cl)cc1Cl (stereo not given in full)	98.8% (inactive)
CS(=O)(=O)c1ccc(-n2cc(/C=N/O)c(-c3ccccc3)n2)cc1	81.7% (inactive)
CS(=O)(=O)c1ncc(-c2ccccc2)cn1	97.1% (inactive)
C[C@@H]1C[C@H]2C(=O)O[C@@H](C)C(NC(=O)[C@H](Cc3cc(F)cc(F)c3)NC(=O)Nc3ccc(C4CC4)cc3F)C(=O)N3CCC[C@H]3C(=O)N3CCCC[C@H]3C(=O)N[C@@H](CO)C(=O)N2C1 (stereo not given in full)	30.2% (inactive)
Cc1cccc2c3c(sc12)C(c1ccc(F)cc1)C(C#N)=C(/N=C/c1ccc(Cl)cc1)O3 (stereo not given)	47.8% (inactive)
COc1c(N2CC3CCCNC3C2)c(F)cc2c(=O)c(C(=O)N/N=C/c3ccc4c(c3)OCO4)cn(C3CC3)c12 (stereo not given)	66.6% (inactive)
Oc1ccc(CSc2nnc(-c3ccc(Cl)cc3)n2-c2ccccc2)c2cccnc12	28.6% (inactive)
C[C@H](CCC(=O)NCc1ccc(C(=O)Nc2ccccc2N)cc1)[C@H]1CC[C@H]2[C@@H]3[C@@H](O)C[C@@H]4C[C@H](O)CC[C@]4(C)[C@H]3CC[C@]12C	69.4% (inactive)
COc1cc2oc(-c3cccc(N)c3)cc(=O)c2c(OC)c1OC	104% (inactive)
NS(=O)(=O)c1ccc(Nc2nc(N/N=C/CCc3ccccc3)nc(Nc3ccccc3)n2)cc1	97.8% (inactive)
CN1CCN(c2ccc(/C=N/Nc3nc4ccccc4c(=O)n3-c3ccccc3)cc2)CC1	100% (inactive)
COc1cc2nc(Cl)nc(Nc3cccc(C4=Nc5c(N)nc(N)nc5NC(c5ccc6c(c5)OCO6)C4)c3)c2cc1OC (stereo not given)	86.1% (inactive)
N#Cc1c(Nc2ccccc2)nn2c(-c3ccc([N+](=O)[O-])cc3)ccnc12	99.5% (inactive)
CC1(C)NCCC[C@]2(C)[C@H]3C/C(=N\O)C4[C@@H]5C[C@@](C)(CO)CC[C@]5(C)CC[C@@]4(C)[C@]3(C)CC[C@@H]12 (stereo not given in full)	108% (inactive)
CCN1CCN(Cc2cn(-c3ccc(S(N)(=O)=O)cc3)nn2)CC1	103% (inactive)
COc1ccccc1-n1cc(C#N)c(N)c1C(=O)c1ccc(C)cc1	89.1% (inactive)
O=c1c2ccccc2nc(COc2ccccc2)n1NS(=O)(=O)c1ccc(Cl)cc1	74.8% (inactive)
COc1cc(OC)cc(C(=O)Nc2sc3c(c2C(N)=O)CCC(=O)C3)c1	89% (inactive)

Structure (SMILES)	growth
Cc1cc(S(=O)(=O)N(C)C)cc(NCC(=O)NC(=O)NCC(C)C)c1C	63.1% (inactive)
NS(=O)(=O)c1ccc(-n2cc(-c3cccc(NC(=O)c4ccc(N5CCOCC5)c(C(F)(F)F)c4)c3)nn2)cc1	74.1% (inactive)
Clc1ccc(N/N=c2/oc3ccccc3cc2-c2cc3ccccc3[nH]2)cc1	70.2% (inactive)
CNC(=O)c1c(NC(=O)c2ccccc2C(F)(F)F)sc2c1CCC(=O)C2	23.9% (inactive)
Nc1ncc(-c2ccc(NS(=O)(=O)c3ccc(Cl)c(Cl)c3)cc2)[nH]1	86.7% (inactive)
COc1cc2nc(Cl)nc(Nc3cccc(C4=Nc5c(N)nc(N)nc5NC(c5ccccc5)C4)c3)c2cc1OC (stereo not given)	96.7% (inactive)
COc1ccc(/C=C(\C#N)C(=O)N2c3ccccc3Sc3ccc(SC)cc32)cc1F	97.8% (inactive)
O=C(NNc1nc2cc(F)c(F)cc2n2cccc12)c1cnccn1	17% (inactive)
CC(C)C[C@@H]1N[C@@]2(C(=O)Nc3ccccc32)[C@@H](c2ccc(F)cc2)[C@@H]1C(=O)c1ccc(O)cc1	79.9% (inactive)
CCCCCc1ccc(S(=O)(=O)Nc2cccc(-c3csc(NC(=O)CCCCCN4CCN(CCO)CC4)n3)c2)cc1	81% (inactive)
N#Cc1cnc2ccc(-c3cnc(N)nc3)cc2c1N1CCc2cc(F)c(Cl)cc21	-7.03% (active)
CC[C@H](CO)Nc1ccc2ncc(C#Cc3cncc(C(=O)Nc4ccc(CN5CCN(C)CC5)c(C(F)(F)F)c4)c3)n2n1	-64.3% (active)
O=C(CSc1nnc(-c2ccc(Cl)cc2)n1-c1ccccc1)Nc1cccc(Cl)c1	62.3% (inactive)
NS(=O)(=O)c1ccc(Nc2nc(N/N=C/c3ccccn3)nc(Nc3ccccc3)n2)cc1	13.3% (inactive)
COc1ccc(/C=N/NC(=O)c2cn(C3CC3)c3c(OC)c(N4CC5CCCNC5C4)c(F)cc3c2=O)cc1 (stereo not given)	102% (inactive)
NC(N)=Nc1ccc(Oc2cccc(Oc3ccc(Cl)c(C(F)(F)F)c3)c2)cn1	-7.2% (active)
Cc1ccc(C2=NN(C)C(=O)C3(CCCC3)C2)cc1	102% (inactive)
Brc1ccccc1/C=N/Nc1nc(N/N=C/c2ccccc2Br)nc(N2CCOCC2)n1	80.2% (inactive)
Nc1nc(-c2cccc([N+](=O)[O-])c2)c(N=Nc2ccccc2)s1	51.8% (inactive)
COc1cc(-c2nc(-c3ccccc3)[nH]c2-c2ccnc(NCCCNS(=O)(=O)c3cccc(F)c3)n2)ccc1Cl	54.3% (inactive)

Source: PubChem BioAssay (NCI)
